Experimental data published in PubChem BioAssay (Tox21).
Results filed as inconclusive are left out. Calls of active or inactive are those of the source. Unless noted, calls follow the shape of the full dose curve.

Experiments:
[1] = Nuclear factor erythroid 2-related factor 2/antioxidant responsive element (Nrf2/ARE) small molecule agonists: qHTS cell viability counter screen in human keratinocytes (AID 1919968; active = well fitted curve in the direction sought with a large enough effect in the repeat runs; an effect the other way counts as inactive or inconclusive; also: nearly all actives have a fitted effect of over 55% in size; also: potency is read from the fitted curve at half-maximal effect)
In short: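 Fluorescence read-out from CellTiter-Fluor after 1 h at 37 C. Wells held HaCaT-derived ARE-luciferase reporter cells (1,500/well) treated 23 h with DMSO-dissolved compounds. Run in the same wells as the luciferase agonist read.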

[2] = target: Gonadotropin-releasing hormone receptor (Homo sapiens) (UniProt P30968); assay: Human gonadotropin-releasing hormone receptor (GnRHR) small molecule agonists, calcium flux assay in GnRHR-HEK293 cells (AID 1920063); also: nearly all actives have a fitted effect of over 35% in size
Sequence of Gonadotropin-releasing hormone receptor (Homo sapiens) (P30968 whole entry, looked up): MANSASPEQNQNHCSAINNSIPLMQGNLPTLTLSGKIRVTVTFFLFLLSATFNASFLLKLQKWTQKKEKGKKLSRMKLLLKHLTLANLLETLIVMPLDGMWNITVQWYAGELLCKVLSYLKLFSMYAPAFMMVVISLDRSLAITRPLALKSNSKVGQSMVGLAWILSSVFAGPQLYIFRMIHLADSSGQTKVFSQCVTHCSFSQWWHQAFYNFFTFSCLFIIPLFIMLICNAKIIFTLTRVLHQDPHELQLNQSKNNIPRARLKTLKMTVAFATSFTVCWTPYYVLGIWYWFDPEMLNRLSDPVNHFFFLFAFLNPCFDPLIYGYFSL
In short: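 Calcium-dye fluorescence, Ex/Em=480/540, recorded every 1 sec over 3 min after compound addition to GnRHR-HEK293 cells. Cells had been seeded 18 hours earlier and dye-loaded for 1 hour at 37 C. Fifteen concentrations, triplicates.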

[3] = p53 small molecule agonists, cell-based qHTS assay with rat liver microsomes (AID 1963578)
In short: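 Rat liver microsome activation: microsomes 0.5 mg/mL, NADPH 0.5 mg/mL final; p53RE-bla cells, 16 h 37 C; LiveBLAzer readout, 2 h RT dark.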

[4] = p53 small molecule agonists, cell-based qHTS assay with human liver microsomes: qHTS cell viability counter screen (AID 1963579); also: nearly all actives have a fitted effect of over 45% in size; also: potency is read from the fitted curve at half-maximal effect
In short: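 Luminescent CellTiter-Glo read-out, 30 min at room temperature, gauged cytotoxicity in p53RE-bla cells exposed 16 h at 37 C to DMSO-dissolved compounds with metabolic activation by human liver microsomes and NADPH, each 0.5 mg/mL final.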

[5] = p53 small molecule agonists, cell-based qHTS assay with rat liver microsomes: qHTS cell viability counter screen (AID 1963580); also: nearly all actives have a fitted effect of over 45% in size; also: potency is read from the fitted curve at half-maximal effect
In short: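 After the beta-lactamase ratio was read, CellTiter-Glo was added to the same wells and luminescence measured at 30 min; cells had been treated 16 h at 37 C with compounds, rat liver microsomes and NADPH (0.5 mg/mL final each).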

[6] = p53 small molecule agonists, cell-based qHTS assay: qHTS cell viability counter screen (AID 1963581); also: nearly all actives have a fitted effect of over 45% in size
In short: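 Cytotoxicity read-out: ATP-based luminescence (CellTiter-Glo, 30 min RT) measured in the same wells as the p53 reporter assay, HCT-116 p53RE-bla cells, 16 h compound exposure at 37 C.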

[7] = p53 small molecule agonists, cell-based qHTS assay (AID 1963582; active = well fitted activation curve with a large enough effect in the signal ratio in the repeat runs, not every such curve was filed as active; the % refers to the signal ratio)
In short: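 Fluorescence intensity read-out of a beta-lactamase reporter under a p53 response element. Cells were exposed to DMSO-dissolved compounds for 16 h at 37 C, then developed with FRET substrate for 2 h at RT.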

[8] = target: 5-hydroxytryptamine receptor 2A (Homo sapiens) (UniProt P28223); assay: 5-hydroxytryptamine receptor 2A (HTR2A) small molecule antagonists, cell-based qHTS assay (AID 1963586); also: nearly all actives have a fitted effect of over 45% in size
Sequence of 5-hydroxytryptamine receptor 2A (Homo sapiens) (P28223 whole entry, looked up): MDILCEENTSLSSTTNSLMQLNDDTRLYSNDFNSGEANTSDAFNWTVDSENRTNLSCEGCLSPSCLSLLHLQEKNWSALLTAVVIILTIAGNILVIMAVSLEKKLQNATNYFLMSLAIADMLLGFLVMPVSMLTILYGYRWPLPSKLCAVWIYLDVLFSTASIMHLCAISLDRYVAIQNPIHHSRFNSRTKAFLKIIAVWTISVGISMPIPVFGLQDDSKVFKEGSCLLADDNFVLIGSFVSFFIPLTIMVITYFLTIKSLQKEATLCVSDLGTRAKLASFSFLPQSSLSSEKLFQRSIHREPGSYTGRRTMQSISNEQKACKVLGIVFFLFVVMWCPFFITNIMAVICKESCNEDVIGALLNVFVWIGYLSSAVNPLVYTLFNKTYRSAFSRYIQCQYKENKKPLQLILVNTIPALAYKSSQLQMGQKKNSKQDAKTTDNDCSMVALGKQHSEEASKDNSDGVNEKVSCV
In short: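 CHO cells stably expressing human HTR2A were plated for 18 h at 37 C, then loaded with calcium dye for 1 h. Compounds were preincubated 5 min at room temperature before DOI (4 nM solution) was added. Kinetic fluorescence was read for 3 min.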

[9] = target: 5-hydroxytryptamine receptor 2A (Homo sapiens) (UniProt P28223); assay: 5-hydroxytryptamine receptor 2A (HTR2A) small molecule agonists, cell-based qHTS assay (AID 1963587); also: nearly all actives have a fitted effect of over 30% in size; also: potency is read from the fitted curve at half-maximal effect
In short: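 CHO cells stably expressing human HTR2A, plated 18 h, loaded with calcium dye 1 h at 37 C. Agonist mode: compounds added and intracellular calcium fluorescence recorded kinetically for 2 min at 1 sec intervals.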

[10] = target: Muscarinic acetylcholine receptor M1 (Homo sapiens) (UniProt P11229); assay: Cholinergic receptor muscarinic 1 (CHRM1) small molecule antagonists, cell-based qHTS assay (AID 1963588); also: nearly all actives have a fitted effect of over 40% in size
Sequence of Muscarinic acetylcholine receptor M1 (Homo sapiens) (P11229 whole entry, looked up): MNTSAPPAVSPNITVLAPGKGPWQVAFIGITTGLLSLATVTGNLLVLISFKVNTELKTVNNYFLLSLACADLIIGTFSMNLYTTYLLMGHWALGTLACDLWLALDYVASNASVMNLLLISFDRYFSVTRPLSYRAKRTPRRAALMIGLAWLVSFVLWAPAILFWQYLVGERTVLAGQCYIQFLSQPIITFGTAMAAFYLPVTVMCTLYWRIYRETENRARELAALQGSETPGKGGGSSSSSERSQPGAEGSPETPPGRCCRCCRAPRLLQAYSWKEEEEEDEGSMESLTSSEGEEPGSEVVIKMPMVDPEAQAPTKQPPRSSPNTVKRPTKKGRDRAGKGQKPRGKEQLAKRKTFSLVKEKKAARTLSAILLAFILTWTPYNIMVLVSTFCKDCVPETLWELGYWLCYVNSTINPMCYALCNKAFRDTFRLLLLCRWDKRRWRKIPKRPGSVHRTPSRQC
In short: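 Compounds were tested at 15 concentrations in three independent runs. Dye-loaded CHRM1-CHO cells were exposed 5 min at room temperature before stimulation by acetylcholine added at 50nM. Intracellular calcium was read kinetically on FDSS for 3 min.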

[11] = target: Muscarinic acetylcholine receptor M1 (Homo sapiens) (UniProt P11229); assay: Cholinergic receptor muscarinic 1 (CHRM1) small molecule agonists, cell-based qHTS assay (AID 1963589); also: nearly all actives have a fitted effect of over 35% in size
In short: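 Calcium flux read-out: kinetic fluorescence at 1 sec intervals after pin-tool compound addition to dye-loaded CHRM1-CHO cells (human M1). Agonist mode; 15 concentrations tested in triplicate independent runs.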

[12] = cAMP Responsive Elements (CRE) small molecule agonists, cell-based qHTS assay (AID 1963590)
In short: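 Beta-lactamase reporter readout: LiveBLAzer B/G FRET substrate, 2 h at room temperature, added after 3 h compound treatment of CRE-bla HEK 293T cells at 37 C/5% CO2.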

[13] = cAMP Responsive Elements (CRE) small molecule antagonists, cell-based qHTS assay (AID 1963591; active = well fitted inhibition curve with a large enough effect in the signal ratio in the repeat runs, not every such curve was filed as active; the % refers to the signal ratio)
In short: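 HEK293T CRE-bla; 18 h preincubation; compound pin-transfer; NKH477 0.25 uM final, 3 h, 37 C; LiveBLAzer FRET substrate 2 h RT.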

[14] = target: Beta-2 adrenergic receptor (Homo sapiens) (UniProt P07550); assay: Adrenergic beta2 receptor (ADRB2) small molecule agonists, cell-based qHTS assay (AID 1963593);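 also: CHO cells stably overexpressing human ADRB2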
Sequence of Beta-2 adrenergic receptor (Homo sapiens) (P07550 whole entry, looked up): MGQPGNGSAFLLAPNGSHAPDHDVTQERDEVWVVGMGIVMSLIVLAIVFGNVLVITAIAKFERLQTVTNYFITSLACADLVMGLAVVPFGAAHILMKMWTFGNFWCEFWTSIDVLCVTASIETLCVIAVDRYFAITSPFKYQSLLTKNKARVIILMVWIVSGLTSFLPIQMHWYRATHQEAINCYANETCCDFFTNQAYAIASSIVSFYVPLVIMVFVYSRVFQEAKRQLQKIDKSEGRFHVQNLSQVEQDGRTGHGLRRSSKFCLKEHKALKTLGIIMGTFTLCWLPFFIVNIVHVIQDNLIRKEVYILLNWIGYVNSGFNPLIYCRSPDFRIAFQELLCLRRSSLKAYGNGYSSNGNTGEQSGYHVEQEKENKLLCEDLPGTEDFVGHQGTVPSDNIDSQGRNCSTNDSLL
In short: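 CHO cells stably over-expressing ADRB2 were plated overnight at 37C, then dosed with compounds plus a stimulation mix containing 100uM IBMX and 25uM Ro-20-1724 for 0.5hr at room temperature. cAMP was measured by HTRF competition, 1hr.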

[15] = target: D(2) dopamine receptor (Homo sapiens) (UniProt P14416); assay: Dopamine D2 receptor (DRD2) small molecule agonists, cell-based qHTS assay (AID 1963594); also: nearly all actives have a fitted effect of over 35% in size
Sequence of D(2) dopamine receptor (Homo sapiens) (P14416 whole entry, looked up): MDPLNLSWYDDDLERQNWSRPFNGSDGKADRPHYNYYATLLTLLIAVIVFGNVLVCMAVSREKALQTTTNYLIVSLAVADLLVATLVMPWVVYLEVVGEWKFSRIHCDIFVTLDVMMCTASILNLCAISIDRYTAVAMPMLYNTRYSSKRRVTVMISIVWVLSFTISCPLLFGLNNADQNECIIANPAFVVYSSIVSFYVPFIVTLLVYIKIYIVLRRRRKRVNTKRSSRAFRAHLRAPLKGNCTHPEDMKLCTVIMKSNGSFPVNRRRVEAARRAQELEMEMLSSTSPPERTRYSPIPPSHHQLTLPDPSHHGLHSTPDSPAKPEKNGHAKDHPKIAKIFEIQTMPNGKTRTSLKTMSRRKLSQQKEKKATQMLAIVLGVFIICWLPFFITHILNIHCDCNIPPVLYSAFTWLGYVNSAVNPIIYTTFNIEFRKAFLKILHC
In short: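 HEK293 cells stably expressing human DRD2, pre-treated with PDE inhibitor Ro20-1724 (0.1 mM final) and compound 10 min at room temperature, then stimulated with NKH477 (200nM […]) for 30 min. cAMP read by HTRF (665/620 nm).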

[16] = target: D(2) dopamine receptor (Homo sapiens) (UniProt P14416); assay: Dopamine D2 receptor (DRD2) small molecule antagonists, cell-based qHTS assay (AID 1963595; active = well fitted inhibition curve with a large enough effect in the signal ratio in the repeat runs, with a control signal flat; the % refers to the signal ratio)
In short: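 Antagonism was scored as restored cAMP in HEK293-DRD2 cells. These cells were stimulated with 200 nM NKH477 and 12 nM quinpirole for 30 min at room temperature, in the presence of 0.1 mM Ro20-1724.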

[17] = target: KiSS-1 receptor (Homo sapiens) (UniProt Q969F8); assay: Human kisspeptin (KISS1R) small molecule agonists, calcium flux assay in KISS1R-HEK293 cells (AID 1920064; active = well fitted curve in the direction sought with a large enough effect in the repeat runs; an effect the other way counts as inactive or inconclusive)
Sequence of KiSS-1 receptor (Homo sapiens) (Q969F8 whole entry, looked up): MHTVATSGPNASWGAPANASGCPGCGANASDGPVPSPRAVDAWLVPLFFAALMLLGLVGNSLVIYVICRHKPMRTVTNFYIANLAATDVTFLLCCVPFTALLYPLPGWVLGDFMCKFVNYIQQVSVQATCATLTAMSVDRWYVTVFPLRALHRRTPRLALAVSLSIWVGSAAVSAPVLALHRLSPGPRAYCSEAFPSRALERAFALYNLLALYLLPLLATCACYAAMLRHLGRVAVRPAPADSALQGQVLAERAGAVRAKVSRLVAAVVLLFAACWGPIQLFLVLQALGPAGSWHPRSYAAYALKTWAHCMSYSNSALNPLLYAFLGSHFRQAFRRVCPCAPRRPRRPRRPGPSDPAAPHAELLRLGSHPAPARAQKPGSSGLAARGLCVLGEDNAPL
In short: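 Calcium flux read-out: kinetic fluorescence at Ex/Em=480/540, 1 s intervals over 3 min, after pin-tool compound addition to dye-loaded KISS1R-HEK293 cells. Fifteen concentrations, triplicates.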

[18] = G protein-coupled receptor (GPCR) small molecule agonists, calcium flux assay: HEK293 wild type cell line counter screen (AID 1920065)
In short: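 Agonist mode; 18 h seeding at 37 C, 1 h dye load at 37 C; compounds pinned from DMSO, ATP as positive control; kinetic fluorescence 480/540 nm, 3 min, 1 s reads; 15 concentrations, triplicate.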

[19] = p53 small molecule agonists, cell-based qHTS assay with human liver microsomes (AID 1963577);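 also: p53 response element beta-lactamase reporter cells with liver microsomes plus NADPH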
In short: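 p53RE-bla cells; 5 h settle, 37 C/5% CO2; cpd + HLM 0.5 mg/mL + NADPH 0.5 mg/mL (final); 16 h 37 C; LiveBLAzer 2 h RT dark; fluorescence readout.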

[20] = target: Beta-2 adrenergic receptor (Homo sapiens) (UniProt P07550); assay: Adrenergic beta2 receptor (ADRB2) small molecule antagonists, cell-based qHTS assay (AID 1963592); also: series mostly up to about 92 µM; nearly all actives have a fitted effect of over 50% in size
In short: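 Assay format: CHO-ADRB2 cells, 18-20hr seeding at 37C/5% CO2, then compound plus 1nM isoproterenol agonist mix for 0.5hr RT. Homogeneous time-resolved fluorescence cAMP detection after 1hr, expressed as 665/615 nm ratio.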
% is scaled to controls: 0 for no effect and ±100 for the full control effect.

NC(=O)Nc1nc2ccccc2[nH]1
inactive: Potency [1] | Potency [2] | Potency [3] | Potency [4] | Potency [5] | Potency [6] | Potency [7] | Potency [8] | Potency [9] | Potency [10] | Potency [11] | Potency [12] | Potency [13] | Potency [14] | Potency [15] | Potency [16]

C=C/C=C/C=C/CCCCC
inactive: activity change, negative = cytotoxicity [1] 4.28% [at 19 µM] | activation [17] 1.28% [at 15.8 µM] | activation [18] 0.367% [at 11.8 µM] | activation [19] -4.49% [at 13.5 µM] | activation [3] 0.431% [at 13.6 µM] | activity change, negative = cytotoxicity [4] 1.88% [at 13.5 µM] | activity change, negative = cytotoxicity [5] -6.94% [at 13.5 µM] | activity change, negative = cytotoxicity [6] -4.28% [at 13.5 µM] | activation [7] -3.72% [at 13.5 µM] | activity, negative = inhibition [8] -10.4% [at 12.7 µM] | activation [9] -2.6% [at 15.9 µM] | activity, negative = inhibition [10] 25.8% [at 12.6 µM] | activation [11] 0.27% [at 15.8 µM] | activation [12] 0.016% [at 19 µM] | activity change, negative = inhibition [13] 0.0574% [at 18.9 µM] | activity change, negative = inhibition [20] 4.38% [at 19 µM] | activation [15] -0.0392% [at 19 µM] | activity change, negative = inhibition [16] -7.54% [at 18.9 µM]

CC(C)OC(=O)OCOP(=O)(CO[C@H](C)Cn1cnc2c(N)ncnc21)OCOC(=O)OC(C)C
inactive: Potency [1] | Potency [17] | Potency [18] | Potency [19] | Potency [3] | Potency [4] | Potency [5] | Potency [6] | Potency [7] | Potency [8] | Potency [9] | Potency [10] | Potency [11] | Potency [12] | Potency [13] | Potency [20] | Potency [15]

O=C(Nc1ccc2c(c1)Cc1ccccc1-2)C(F)(F)F
inactive: Potency [1] | Potency [2] | Potency [18] | Potency [19] | Potency [3] | Potency [4] | Potency [5] | Potency [6] | Potency [9] | Potency [11] | Potency [12] | Potency [13] | Potency [20] | Potency [15] | Potency [16]

Nc1ccn([C@@H]2O[C@H](CO)[C@@H](O)C2O)c(=O)n1 (some centres not stated)
inactive: Potency [1] | Potency [2] | Potency [17] | Potency [4] | Potency [6] | Potency [12] | Potency [13] | Potency [20] | Potency [14] | Potency [16]

CCCCN1C(=O)[C@@H]([C@H](O)C2CCCCC2)NC(=O)C12CCN(Cc1ccc(Oc3ccc(C(=O)O)cc3)cc1)CC2
inactive: Potency [1] | Potency [2] | Potency [18] | Potency [19] | Potency [3] | Potency [4] | Potency [5] | Potency [10] | Potency [16]
active: Potency [9] 24.5 µM

N/C(=N\N=C\c1ccc(Cl)cc1)N/N=C/c1ccc(Cl)cc1
active: Potency [1] 26.6 µM
inactive: Potency [2] | Potency [18] | Potency [19] | Potency [3] | Potency [4] | Potency [5] | Potency [7] | Potency [8] | Potency [9] | Potency [10] | Potency [11] | Potency [20] | Potency [14] | Potency [15]

O=C1Nc2ccc([N+](=O)[O-])cc2C1=O
inactive: Potency [1] | Potency [17] | Potency [18] | Potency [19] | Potency [3] | Potency [4] | Potency [5] | Potency [6] | Potency [7] | Potency [8] | Potency [9] | Potency [10] | Potency [11] | Potency [12] | Potency [15]

CCN(Cc1ccccc1)c1ccccc1
inactive: Potency [1] | Potency [2] | Potency [18] | Potency [3] | Potency [4] | Potency [5] | Potency [7] | Potency [8] | Potency [9] | Potency [10] | Potency [11] | Potency [12] | Potency [13] | Potency [20] | Potency [15] | Potency [16]

CC(=O)CCc1ccc(OC(C)=O)cc1
inactive: Potency [1] | Potency [2] | Potency [18] | Potency [19] | Potency [3] | Potency [4] | Potency [5] | Potency [6] | Potency [7] | Potency [8] | Potency [9] | Potency [10] | Potency [11] | Potency [12] | Potency [13] | Potency [20] | Potency [15] | Potency [16]

CC1CN(c2ccccc2)NC1=O (configuration not stated)
inactive: Potency [1] | Potency [2] | Potency [18] | Potency [3] | Potency [4] | Potency [5] | Potency [6] | Potency [7] | Potency [8] | Potency [9] | Potency [11] | Potency [13] | Potency [20] | Potency [14] | Potency [15]

C=CC(C)=CCC=C(C)C
inactive: Potency [1] | Potency [2] | Potency [18] | Potency [19] | Potency [3] | Potency [4] | Potency [5] | Potency [6] | Potency [7] | Potency [8] | Potency [9] | Potency [10] | Potency [11] | Potency [12] | Potency [20] | Potency [14] | Potency [15] | Potency [16]

O=C1C=CC(=O)N1
active: Potency [1] 28 µM | Potency [4] 21 µM | Potency [5] 29.6 µM
inactive: Potency [2] | Potency [18] | Potency [3] | Potency [8] | Potency [9] | Potency [10] | Potency [11] | Potency [15]

CCCCC(CC)CNC(=O)CC(C)OC(=O)CCC(=O)O (configuration not stated)
inactive: Potency [1] | Potency [2] | Potency [19] | Potency [4] | Potency [5] | Potency [8] | Potency [9] | Potency [10] | Potency [11] | Potency [12] | Potency [13] | Potency [20] | Potency [15] | Potency [16]

CC[C@H](C)COC(=O)/C=C/c1ccc(N=Cc2ccc(OC)cc2)cc1
inactive: Potency [1] | Potency [2] | Potency [18] | Potency [19] | Potency [3] | Potency [6] | Potency [8] | Potency [10] | Potency [11] | Potency [13] | Potency [14]

O=[N+]([O-])c1cccc(C(F)(F)F)c1
inactive: Potency [1] | Potency [2] | Potency [18] | Potency [19] | Potency [3] | Potency [4] | Potency [5] | Potency [6] | Potency [7] | Potency [8] | Potency [9] | Potency [10] | Potency [11] | Potency [12] | Potency [13] | Potency [20] | Potency [15] | Potency [16]
